Bioassay records (PubChem BioAssay)
The list is not random: actives were taken first. Their share in the collection is about 0.92%.
CIT2-GFP yeast = modulators of CIT2-GFP expression in yeast, primary screen, S. cerevisiae, GFP fusion, multiplex flow cytometry, MLPCN library; 320,000 compounds, 0.065% hits; AID 2029, 2009; S. cerevisiae CIT2-GFP strain, 3 h; 100 means same as DMSO wells; GFP response vs DMSO, % at 10 µM;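 active means GFP response relative to DMSO above a set limit, near the screen mean plus 3 SD, cut at about 150% in these data; inconclusive means Fewer than 70 cells measured for a yeast strain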;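 further: ratio of well median GFP fluorescence to mean of DMSO wells on the plate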
AGP1 TOR yeast = modulators of AGP1-GFP expression in yeast TOR pathway, primary screen, cell-based, multiplex flow cytometry, S. cerevisiae, MLPCN library. 3 h; GFP as percent of DMSO wells. GFP response vs DMSO, % at 10 µM. 320,000 compounds, 0.02% hits;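 active means GFP response relative to DMSO above a set limit, near screen average plus 3 SD, cut at about 150% in these data; inconclusive means fewer than 70 cells counted for the yeast strain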;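 further: median GFP channel fluorescence of the gated AGP1 strain per well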
MEP2-GFP yeast = modulators of MEP2-GFP levels in yeast, primary screen, S. cerevisiae, multiplex flow cytometry, MLPCN library; AID 2016, 2009; GFP response vs DMSO, % at 10 µM; S. cerevisiae MEP2-GFP strain, 3 h; 100% = DMSO control level; 330,000 compounds, 0.51% hits;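 active means GFP response versus DMSO above a set limit, roughly screen mean plus 3 SD, cut at about 180% in these data; inconclusive means fewer than 70 cells counted for a yeast strain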;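 further: median GFP fluorescence of the barcode-gated MEP2-GFP cells per well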
LAP4-GFP MLPCN = modulators of LAP4-GFP expression in yeast, primary screen, S. cerevisiae, multiplex flow cytometry, MLPCN library; 3 h; median GFP as percent of DMSO wells; AID 2023, 2009; GFP response vs DMSO, % at 10 µM; 320,000 compounds, 0.34% hits;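 active means GFP response vs DMSO above a set limit, about the screen mean plus 3 SD, cut at about 150% in these data; inconclusive means under 70 cell events counted for the yeast strain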
RPL19A TOR yeast = RPL19A-GFP expression modulators in yeast, primary screen, cell-based, S. cerevisiae, multiplex flow cytometry, MLPCN. 330,000 compounds, 0.3% hits. S. cerevisiae RPL19A-GFP strain, 3 h; hits give low values. percent response vs DMSO, % at 10 µM;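 active means percent response vs DMSO below 50%; inconclusive means fewer than 70 events counted for the yeast strain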;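 further: median channel GFP fluorescence of the barcoded RPL19A-GFP strain; lower means less RPL19A-GFP as with rapamycin TOR inhibition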
Hits are given with their value; . = inactive; ? = inconclusive; / = not tested or not shown; ! = a repeat was not active; [ ] = remark or other dose.

SMILES	CIT2-GFP yeast	AGP1 TOR yeast	MEP2-GFP yeast	LAP4-GFP MLPCN	RPL19A TOR yeast
NS(=O)(=O)c1ccc(CCNC(=O)C2CCCN2S(=O)(=O)c2cccc3nsnc23)cc1 (configuration not stated)	.	.	.	.	.
Nc1nc(NCCc2ccccc2)nc(NCc2ccccc2)c1[N+](=O)[O-]	.	.	.	.	.
Cc1cc(C)c2sc(NC(=O)C3=COCCO3)nc2c1	.	.	.	166	.
CCOCC(=O)Nc1nnc(SCCOC)s1	?	?	294[may fluoresce violet]	.	15[may fluoresce violet]
CCCS(=O)(=O)N1CCC(C(=O)Oc2ccc(OC)cc2)CC1	.	.	.	.	.
Cc1ccc(NS(=O)(=O)c2c(C)nc3sccn3c2=O)c(C)c1	.	.	.	.	.
CN(C)N=C1c2cc(S(=O)(=O)N3CCOCC3)ccc2-c2ccc(S(=O)(=O)N3CCOCC3)cc21	?	?	269[may fluoresce violet]	.	47[may fluoresce violet]
CCN(CC(=O)Nc1ccc(C(=O)Nc2ccc(OC)cc2)cc1)Cc1nc2ccccc2c(=O)[nH]1	.	.	.	.	.
CCOc1cc(/C=N/Nc2nc(C)cc(=O)[nH]2)ccc1O	.	.	187	.	.
Nc1nc(NCc2ccccc2)nc(Nc2ccc(F)cc2)c1[N+](=O)[O-]	.	.	.	.	.
O=C1CC(C(F)(F)F)=NN1	.	.	.	.	.
C[C@H](CO)N1C[C@H](C)[C@@H](CN(C)S(=O)(=O)c2ccccc2)Oc2ccc(NC(=O)C3CC3)cc2C1=O	.	.	.	.	.
CC(=O)N1CCN(c2ccc(Nc3ncnc4c3oc3ccccc34)cc2)CC1	?	/	427[may fluoresce violet]	.	22[may fluoresce violet]
Nc1nc(NC2CCCCC2)nc(NCCO)c1[N+](=O)[O-]	.	.	.	/	.
CCn1c(=O)c([N+](=O)[O-])c(NCCN(C)C)c2ccccc21	.	.	.	.	.
CCCCn1c(N)c(N(CC)C(=O)c2c(C)noc2C)c(=O)[nH]c1=O	.	.	.	.	.
CC(C)(C)c1ccc(C(=O)CC(Sc2ccc(Cl)cc2)C(=O)O)cc1 (configuration not stated)	.	.	.	251	.
Cc1ccc(-c2cc(C(=O)Nc3ccccn3)c3ccccc3n2)o1	?	?	.	.	17[may fluoresce violet]
CCOC(=O)c1c(S(=O)(=O)NCC(=O)Nc2ccc(F)cc2)c(C)n(C)c1C	.	.	.	.	.
CCN(CC)c1ccc(/C=C2\SC(=O)N(C(C)C)C2=O)o1	.	.	.	256	.
CCOc1ccc(/C=N/NC(=O)c2nnn(-c3nonc3N)c2-c2ccc(OCC)cc2)cc1	.	.	.	.	.
COc1ccccc1N(CC(=O)NCc1ccccc1C)S(=O)(=O)c1ccc(C)cc1	?	?	206[may fluoresce red and violet]	?	?
Cc1c(Br)c(=O)oc2c(Br)c(O)ccc12	.	.	.	.	.
Cc1cc(C)n(C(=O)/C(C#N)=N\Nc2ccccc2[N+](=O)[O-])n1	.	.	.	183	.
c1ccc(-c2nnc(-c3ccccn3)nn2)nc1	.	.	.	.	.
SMILES	CIT2-GFP yeast	AGP1 TOR yeast	MEP2-GFP yeast	LAP4-GFP MLPCN	RPL19A TOR yeast
COc1ccc(-c2cc3nc4n(c(=O)c3s2)CCCCC4)cc1	.	.	.	.	.
COC(=O)c1cc(-c2c(-c3ccc4c(c3)OCO4)noc2-c2ccsc2)cc([N+](=O)[O-])c1	.	.	.	.	.
Cc1ccc(SC(CC(=O)c2ccc(F)cc2)C(=O)O)cc1 (configuration not stated)	.	.	.	.	.
O=C(C1CCN(Cc2nc(Cc3cccc(F)c3)no2)CC1)N1CCOCC1	.	.	178	.	.
Nc1nc(NCCOCCO)nc(Nc2cccc(F)c2)c1[N+](=O)[O-]	.	.	.	.	.
Cc1cc(=O)[nH]c(N/N=C/c2cccs2)n1	?	.	308[may fluoresce violet]	.	47[may fluoresce violet]
Cc1ccc(NC(=S)N2CCSC2c2cccs2)cc1 (configuration not stated)	165	.	182	155	.
N#Cc1c(-c2cccnc2)c2c([nH]c1=O)-c1ccccc1OC2	?	?	413[may fluoresce violet]	.	42[may fluoresce violet]
COc1ccccc1Nc1nc(NCCO)nc(N)c1[N+](=O)[O-]	.	.	.	.	.
COc1cccc(N2CCN(c3nc(C)cc(=O)[nH]3)CC2)c1	?	.	.	.	?
Cc1ccc(C(C[N+](=O)[O-])n2nc(C)cc2C)cc1 (configuration not stated)	.	.	.	206	.
CC(=O)Oc1oc(-c2ccccc2)nc1/C=N/c1ccccn1	.	.	.	.	.
CC(=O)NC(CC(=O)OCc1ccc([N+](=O)[O-])cc1)c1ccccc1 (configuration not stated)	.	.	.	.	.
CC(=O)CC(c1ccccc1)c1c(O)c2ccccc2oc1=O (configuration not stated)	?	?	212![may fluoresce violet]	.	40![may fluoresce violet]
CCOCCn1c(=O)c2c(nc3n2CCCN3CCc2ccccc2)n(C)c1=O	.	.	.	.	.
CCNC(=O)CN1C(=O)NC(Cc2ccccc2)(Cc2ccccc2)C1=O	.	.	.	.	.
COc1ccc(N(CC(=O)N/N=C/c2ccc(OC)cc2OC)S(=O)(=O)c2ccccc2)cc1	.	.	.	.	.
Cc1[nH]c(=O)[nH]c(=O)c1Cc1cccc2ccccc12	?	?	323[may fluoresce violet]	.	48[may fluoresce violet]
CN(C)CCCN1C(=O)C(=O)/C(=C(/O)c2ccncc2)C1c1ccccc1 (configuration not stated)	?	?	288[may fluoresce violet]	.	46[may fluoresce violet]
CCCS(=O)(=O)N1CCC(C(=O)c2cccc(C(F)(F)F)c2)CC1	.	.	186	156	.
CCOc1ccccc1N(CC(=O)NC1CCCC1)C(=O)CCCC(=O)Nc1ccccn1	?	.	202[may fluoresce violet]	.	.
Cc1ccnc2nc(C(=O)Nc3nnc(CC(C)C)s3)nn12	.	.	.	.	.
COc1ccccc1CNc1nc(S(=O)(=O)c2ccccc2)c(Cl)s1	.	.	192	.	.
COc1ccc(N(CC(=O)N/N=C/c2cc(OC)ccc2OC)S(=O)(=O)c2ccccc2)cc1	.	.	185	.	.
Cc1cc(C)n2nc(SCC(=O)N(C)C)nc2n1	?	?	435[may fluoresce violet]	.	43[may fluoresce violet]
Cc1cccc(C2=NC(C(F)(F)F)(C(F)(F)F)c3c(n(-c4ccc(F)cc4)c(=O)[nH]c3=O)N2)c1	?	?	222[may fluoresce violet]	.	.
CCN(CC)c1ccc(/C=N/NC(=O)c2nnn(-c3nonc3N)c2-c2ccc(C)cc2)cc1	?	.	193[may fluoresce violet]	.	33[may fluoresce violet]
COc1ccc(S(=O)(=O)N2CCCOC2CNC(=O)C(=O)NCCc2ccco2)cc1C (configuration not stated)	.	.	.	.	.
Nc1nc(NCc2ccco2)nc(Nc2ccccc2)c1[N+](=O)[O-]	.	.	.	.	.
O=C(Nc1ccc(Nc2ccccc2)cc1)C(Cl)Cl	.	.	.	.	.
